These results are taken from PubChem BioAssay (Tox21).

Unmarked numbers belong to inactive results. Records with an inconclusive call do not appear. Activity calls are given as the source filed them. Unless noted, the call rests on the fitted dose curve; in most records, active means well fitted curve in the direction sought with a large enough effect in the repeat runs; inconclusive means weak or mixed curves; inactive means no such curve, though single readings can be large; an effect the other way counts as inactive or inconclusive.

Assay [1] has as its target Thyrotropin-releasing hormone receptor (Homo sapiens) (UniProt P34981). In words: qHTS assay to identify small molecule agonists of the thyrotropin-releasing hormone receptor (TRHR) signaling pathway (AID 1346891; calls by dose curve;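 further: HEK293 cells expressing TRHR with calcium dye readout; series mostly up to about 58 µM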). Summed up: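 In 1536-format, 1500 TRHR-Hek293 cells per well grew 18 h, took up calcium dye for 2 h at 37 °C, received compound, and were read kinetically; 15-point titrations, triplicates.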
A general note: In qHTS, concentration-response curves come from the screen itself.

Assay [2] can be described thus: Human pregnane X receptor (PXR) small molecule agonists, qHTS cell viability counter screen (AID 1346977). Further: nearly all actives have a fitted effect of over 50% in size. Summed up: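 Readout is CellTiter-Fluor fluorescence from PXR-Luc HepG2 cells. Plated cells rested 5hr, then were treated with compounds for 24hr at 37C and 5% CO2, with reagent present during the last hour.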
Assay [3] is described as follows: Caspase-3/7 induction in HepG2 cells by small molecules, qHTS assay (AID 1346978). Further: nearly all actives have a fitted effect of over 15% in size. The method, boiled down: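 Caspase-3/7 induction was measured by Caspase-Glo 3/7 luminescence (30 min, room temperature) after a 17 hr compound exposure of wild-type HepG2 cells seeded at 2,000 per well and pre-incubated 5 hr.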
Assay [4] is described as follows: Caspase-3/7 induction in CHO-K1 cells by small molecules, qHTS cell viability counter screen (AID 1346979). Further: nearly all actives have a fitted effect of over 35% in size. Further: potency means the concentration at half of the fitted maximal effect. The method, boiled down: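 To flag cytotoxic compounds, treated CHO-K1 wild-type cells were given CellTiter-Fluor at 16hr and read fluorescently after 1hr at 37C; the caspase-3/7 luminescence was measured in these same wells.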
Assay [5] in a line: Caspase-3/7 induction in HepG2 cells by small molecules, qHTS cell viability counter screen (AID 1346981). Further: nearly all actives have a fitted effect of over 30% in size. Further: potency means the concentration at half of the fitted maximal effect. The method, boiled down: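 In this quantitative HTS counter screen, compounds delivered in DMSO were left on unmodified HepG2 cells for 16 hr at 37 C. Viability was then determined fluorometrically with CellTiter-Fluor, in parallel with caspase-3/7 induction in the same wells.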

Assay [6] deals with Nuclear receptor subfamily 1 group I member 2 (Homo sapiens) (UniProt O75469). In words: Human pregnane X receptor (PXR) small molecule agonists, qHTS assay (AID 1346982). Further: nearly all actives have a fitted effect of over 35% in size. Further: potency means the concentration at half of the fitted maximal effect. The method, boiled down:
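Reporter HepG2 cells expressing PXR-Luc are cultured in charcoal-stripped FBS (5%), treated with compounds for 24 hr at 37 C, and assayed by ONE-Glo luminescence after 30 min at room temperature.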

The target in assay [7] is Acetylcholinesterase (Homo sapiens) (UniProt P22303). Put plainly: Acetylcholinesterase (AChE) small molecule antagonists: colormetric cell-based qHTS assay (AID 1347395; calls by dose curve; further: nearly all actives have a fitted effect of over 30% in size; further: potency means the concentration at half of the fitted maximal effect). Summed up:
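Neuroblastoma line SH-SY5Y supplied the enzyme; cells were preincubated with compound for 30 min at 37 C and 5% CO2. Acetylthiocholine with DTNB was then added for 90 min at 37 C, and thiocholine was measured by colour.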

Assay [8] has the same target. Put plainly: Acetylcholinesterase (AChE) small molecule antagonists: enzyme-based qHTS assay (AID 1347397; calls by dose curve; further: nearly all actives have a fitted effect of over 55% in size). The conditions noted are these: Potency: AChE enzyme activity inhibition. Summed up:
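Colorimetric DTNB readout of acetylthiocholine hydrolysis, 10 min at room temperature, after 30 min room-temperature exposure of 50 mU/mL recombinant human enzyme to compound; DMSO vehicle control.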

Assay [9] shares this target. In words: Acetylcholinesterase (AChE) small molecule antagonists: fluorescence cell-based qHTS assay (AID 1347398; calls by dose curve; further: nearly all actives have a fitted effect of over 50% in size; further: potency means the concentration at half of the fitted maximal effect). The conditions noted are these: Potency: AChE activity. Summed up:
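Cellular AChE activity read as thiocholine from acetylthiocholine hydrolysis, detected by Thiolite Green fluorescence at 490/520 nm after 40 min at room temperature. Compounds were pre-incubated 30 min at 37 C on adherent SH-SY5Y cells.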

Assay [10] has the same target. Put plainly: Acetylcholinesterase (AChE) small molecule antagonists: enzyme-based qHTS assay with human liver microsomes (AID 1347399; calls by dose curve; further: nearly all actives have a fitted effect of over 60% in size; further: potency means the concentration at half of the fitted maximal effect). The conditions noted are these: Potency: qHTS inhibition. Summed up:
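Recombinant human AChE (50 mU/mL in the enzyme mix) and human liver microsomes (0.25 mg/mL final) were preincubated with compound and NADPH (0.25 mg/mL final) for 30 min at 37 C. Acetylthiocholine/DTNB was then added; thiocholine was read colorimetrically after 10 min at room temperature.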

In assay [11] the target is Cytochrome P450 2D6 (Homo sapiens) (UniProt P10635). In words: Cytochrome P450 Family 2 Subfamily D Member 6 (CYP2D6) small molecule antagonists: luciferase reporter qHTS assay (AID 1671196). Further: nearly all actives have a fitted effect of over 50% in size. Further: potency means the concentration at half of the fitted maximal effect. The method, boiled down: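 Test chemicals meet CYP2D6 plus proluciferin substrate (10 min, RT); NADPH regenerating solution then drives turnover for 1 h. Detection reagent halts the reaction; luminescence measured after 20 min.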
Sequence of Cytochrome P450 2D6 (Homo sapiens) (P10635 whole entry, looked up): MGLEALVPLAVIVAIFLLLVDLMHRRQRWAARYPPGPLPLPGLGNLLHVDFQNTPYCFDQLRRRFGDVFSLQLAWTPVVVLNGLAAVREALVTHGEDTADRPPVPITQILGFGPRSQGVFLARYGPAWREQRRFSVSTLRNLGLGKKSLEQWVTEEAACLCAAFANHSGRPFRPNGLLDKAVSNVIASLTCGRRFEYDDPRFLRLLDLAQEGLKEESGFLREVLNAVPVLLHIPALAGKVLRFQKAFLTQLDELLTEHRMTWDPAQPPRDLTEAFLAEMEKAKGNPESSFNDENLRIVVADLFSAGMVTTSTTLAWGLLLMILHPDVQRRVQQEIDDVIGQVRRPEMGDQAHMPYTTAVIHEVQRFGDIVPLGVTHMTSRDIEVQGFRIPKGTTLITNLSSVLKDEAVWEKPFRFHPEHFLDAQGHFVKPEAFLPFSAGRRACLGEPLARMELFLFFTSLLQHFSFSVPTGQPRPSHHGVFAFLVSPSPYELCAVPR
Background: A reporter such as luciferase makes a cellular process visible.

Assay [12] concerns the target Cytochrome P450 2C19 (Homo sapiens) (UniProt P33261). Put plainly: Cytochrome P450 Family 2 Subfamily C Member 19 (CYP2C19) small molecule antagonists: luciferase reporter qHTS assay (AID 1671197). Further: nearly all actives have a fitted effect of over 65% in size. Further: potency means the concentration at half of the fitted maximal effect. The method, boiled down: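 P450-Glo CYP2C19 screening system; proluciferin substrate; DMSO compound stocks; 10 min RT preincubation; NADPH regeneration, 1 h at 37C; luciferin detection reagent, 20 min RT; luminescence as RLU.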

In assay [13] the target is Cytochrome P450 2C9 (Homo sapiens) (UniProt P11712). In words: Cytochrome P450 Family 2 Subfamily C Member 9 (CYP2C9) small molecule antagonists: luciferase reporter qHTS assay (AID 1671198). Further: nearly all actives have a fitted effect of over 50% in size. Further: potency means the concentration at half of the fitted maximal effect. The method, boiled down:
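Enzyme-substrate mix preincubated with compound 10 min at room temperature; reaction started with NADPH regeneration solution, 1 h 37C. Luminescent luciferin product read after 20 min detection reagent.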

Assay [14] concerns the target Cytochrome P450 1A2 (Homo sapiens) (UniProt P05177). In words: Cytochrome P450 Family 1 Subfamily A Member 2 (CYP1A2) small molecule antagonists: luciferase reporter qHTS assay (AID 1671199). Further: nearly all actives have a fitted effect of over 50% in size. Further: potency means the concentration at half of the fitted maximal effect. The method, boiled down:
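Steps: enzyme-substrate mix dispensed; test compounds and furafylline control pinned in; 10 min room temperature; NADPH regeneration solution added, 1 h; reaction stopped with luciferin detection reagent; luminescence read after 20 min.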

Assay [15] concerns the target Cytochrome P450 3A4 (Homo sapiens) (UniProt P08684). In words: Cytochrome P450 Family 3 Subfamily A Member 4 (CYP3A4) small molecule antagonists: luciferase reporter qHTS assay (AID 1671201). Further: nearly all actives have a fitted effect of over 50% in size. Further: potency means the concentration at half of the fitted maximal effect. Summed up:
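Setup: enzyme-substrate mix, compound pin transfer, 10 min RT. Reaction: NADPH regeneration solution, 1 h RT. Readout: detection reagent stops turnover, luminescence measured after 20 min, expressed in relative luminescence units.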

A short description of assay [16]: Caspase-3/7 induction in CHO-K1 cells by small molecules, qHTS assay (AID 1346980). Further: nearly all actives have a fitted effect of over 15% in size. The method, boiled down:
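Luminescent Caspase-Glo 3/7 read (30min, room temperature) quantified apoptosis induction. Cells were wild-type CHO-K1, treated with compound for 17hr at 37 C and 5% CO2.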

In assay [17] the target is Voltage-gated inwardly rectifying potassium channel KCNH2 (Homo sapiens) (UniProt Q12809). Put plainly: Human Ether-a-go-go-Related Gene (hERG) channel small molecule antagonists: fluorescence cell-based qHTS assay (AID 1671200). Summed up:
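Measured: Tl+ flux via fluorescence (480/540 nm) in hERG-expressing U2OS cells after 1 h dye loading at room temperature.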
(Block of hERG is tested as a sign of cardiac risk.)

Sequence of Acetylcholinesterase (Homo sapiens) (P22303 whole entry, looked up): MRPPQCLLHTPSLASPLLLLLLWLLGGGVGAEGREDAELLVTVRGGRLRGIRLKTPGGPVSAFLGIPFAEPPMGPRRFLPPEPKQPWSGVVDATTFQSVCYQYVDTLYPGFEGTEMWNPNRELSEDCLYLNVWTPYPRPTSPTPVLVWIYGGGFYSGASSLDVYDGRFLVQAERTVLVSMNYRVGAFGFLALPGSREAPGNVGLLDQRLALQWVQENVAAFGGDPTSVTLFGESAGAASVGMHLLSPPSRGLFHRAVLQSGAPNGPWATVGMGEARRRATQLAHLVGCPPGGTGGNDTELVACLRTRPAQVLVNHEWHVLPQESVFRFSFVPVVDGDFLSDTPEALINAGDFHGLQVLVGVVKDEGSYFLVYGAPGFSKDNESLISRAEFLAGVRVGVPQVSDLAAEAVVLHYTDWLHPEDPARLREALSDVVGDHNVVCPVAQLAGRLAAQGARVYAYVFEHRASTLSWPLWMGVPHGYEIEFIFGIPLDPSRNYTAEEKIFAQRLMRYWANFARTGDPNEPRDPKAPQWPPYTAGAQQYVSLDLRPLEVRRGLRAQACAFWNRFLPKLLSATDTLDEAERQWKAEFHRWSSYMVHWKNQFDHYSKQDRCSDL
Sequence of Cytochrome P450 2C19 (Homo sapiens) (P33261 whole entry, looked up): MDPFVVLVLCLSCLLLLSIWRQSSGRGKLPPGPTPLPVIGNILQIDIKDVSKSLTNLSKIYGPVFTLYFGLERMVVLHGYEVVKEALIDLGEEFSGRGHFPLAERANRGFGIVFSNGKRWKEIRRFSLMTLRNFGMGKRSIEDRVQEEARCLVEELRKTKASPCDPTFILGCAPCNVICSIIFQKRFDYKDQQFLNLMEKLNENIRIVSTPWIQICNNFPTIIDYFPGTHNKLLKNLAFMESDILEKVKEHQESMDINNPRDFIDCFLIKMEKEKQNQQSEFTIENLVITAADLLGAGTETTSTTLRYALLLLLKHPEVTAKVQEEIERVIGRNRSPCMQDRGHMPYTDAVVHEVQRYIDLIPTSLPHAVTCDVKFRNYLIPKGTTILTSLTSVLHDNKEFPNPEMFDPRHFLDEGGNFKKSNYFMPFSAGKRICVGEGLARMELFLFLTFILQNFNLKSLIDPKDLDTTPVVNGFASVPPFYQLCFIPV
Sequence of Cytochrome P450 3A4 (Homo sapiens) (P08684 whole entry, looked up): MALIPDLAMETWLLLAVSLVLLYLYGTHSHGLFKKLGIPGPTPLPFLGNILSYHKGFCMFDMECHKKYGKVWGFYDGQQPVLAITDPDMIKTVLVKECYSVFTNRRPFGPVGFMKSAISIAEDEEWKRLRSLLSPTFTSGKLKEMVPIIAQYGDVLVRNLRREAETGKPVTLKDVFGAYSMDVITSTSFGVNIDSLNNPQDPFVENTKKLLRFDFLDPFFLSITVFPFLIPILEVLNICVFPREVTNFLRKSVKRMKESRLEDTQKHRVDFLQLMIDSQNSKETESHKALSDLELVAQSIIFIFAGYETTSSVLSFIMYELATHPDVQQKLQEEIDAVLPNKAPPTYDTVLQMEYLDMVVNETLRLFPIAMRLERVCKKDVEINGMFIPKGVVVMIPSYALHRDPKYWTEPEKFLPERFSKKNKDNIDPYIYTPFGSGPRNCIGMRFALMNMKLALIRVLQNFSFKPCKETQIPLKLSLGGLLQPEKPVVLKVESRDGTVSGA
Sequence of Cytochrome P450 2C9 (Homo sapiens) (P11712 whole entry, looked up): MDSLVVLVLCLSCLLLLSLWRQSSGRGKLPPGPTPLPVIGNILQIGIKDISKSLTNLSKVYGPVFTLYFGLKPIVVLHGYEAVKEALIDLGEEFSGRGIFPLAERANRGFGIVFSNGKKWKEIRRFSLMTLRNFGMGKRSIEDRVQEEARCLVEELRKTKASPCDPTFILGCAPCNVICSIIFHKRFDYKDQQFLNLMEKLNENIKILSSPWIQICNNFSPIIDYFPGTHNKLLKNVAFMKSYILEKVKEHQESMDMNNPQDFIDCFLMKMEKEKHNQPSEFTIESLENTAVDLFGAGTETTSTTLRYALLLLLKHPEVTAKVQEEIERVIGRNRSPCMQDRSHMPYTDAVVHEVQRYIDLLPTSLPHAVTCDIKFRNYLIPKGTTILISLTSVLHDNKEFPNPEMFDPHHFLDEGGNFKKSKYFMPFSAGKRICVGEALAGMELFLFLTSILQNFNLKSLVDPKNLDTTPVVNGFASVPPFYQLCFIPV
Sequence of Cytochrome P450 1A2 (Homo sapiens) (P05177 whole entry, looked up): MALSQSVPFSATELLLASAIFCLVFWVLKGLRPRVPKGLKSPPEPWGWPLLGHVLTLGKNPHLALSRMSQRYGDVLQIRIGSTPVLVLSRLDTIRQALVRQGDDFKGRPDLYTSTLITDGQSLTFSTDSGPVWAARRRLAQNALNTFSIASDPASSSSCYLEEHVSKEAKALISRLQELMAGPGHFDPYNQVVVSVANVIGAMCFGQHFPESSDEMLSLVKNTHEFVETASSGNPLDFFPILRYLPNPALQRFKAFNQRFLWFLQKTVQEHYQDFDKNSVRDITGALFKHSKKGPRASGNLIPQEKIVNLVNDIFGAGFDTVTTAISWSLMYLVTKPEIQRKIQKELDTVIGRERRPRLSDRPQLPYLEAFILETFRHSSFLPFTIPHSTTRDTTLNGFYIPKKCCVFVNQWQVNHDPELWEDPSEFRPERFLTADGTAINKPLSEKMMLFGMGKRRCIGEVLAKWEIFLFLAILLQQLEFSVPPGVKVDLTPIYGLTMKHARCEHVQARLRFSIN
Sequence of Nuclear receptor subfamily 1 group I member 2 (Homo sapiens) (O75469 whole entry, looked up): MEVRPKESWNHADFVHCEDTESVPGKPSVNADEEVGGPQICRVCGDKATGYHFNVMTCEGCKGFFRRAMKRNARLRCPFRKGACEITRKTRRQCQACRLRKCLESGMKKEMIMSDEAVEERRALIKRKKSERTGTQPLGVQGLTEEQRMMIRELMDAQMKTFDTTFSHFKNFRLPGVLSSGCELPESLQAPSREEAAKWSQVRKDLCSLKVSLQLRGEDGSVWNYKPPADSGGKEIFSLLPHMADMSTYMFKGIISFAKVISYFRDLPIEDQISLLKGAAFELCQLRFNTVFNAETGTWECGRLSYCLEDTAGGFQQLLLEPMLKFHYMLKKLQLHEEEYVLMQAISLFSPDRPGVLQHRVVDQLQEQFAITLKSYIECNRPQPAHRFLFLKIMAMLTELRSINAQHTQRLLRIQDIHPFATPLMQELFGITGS
Sequence of Thyrotropin-releasing hormone receptor (Homo sapiens) (P34981 whole entry, looked up): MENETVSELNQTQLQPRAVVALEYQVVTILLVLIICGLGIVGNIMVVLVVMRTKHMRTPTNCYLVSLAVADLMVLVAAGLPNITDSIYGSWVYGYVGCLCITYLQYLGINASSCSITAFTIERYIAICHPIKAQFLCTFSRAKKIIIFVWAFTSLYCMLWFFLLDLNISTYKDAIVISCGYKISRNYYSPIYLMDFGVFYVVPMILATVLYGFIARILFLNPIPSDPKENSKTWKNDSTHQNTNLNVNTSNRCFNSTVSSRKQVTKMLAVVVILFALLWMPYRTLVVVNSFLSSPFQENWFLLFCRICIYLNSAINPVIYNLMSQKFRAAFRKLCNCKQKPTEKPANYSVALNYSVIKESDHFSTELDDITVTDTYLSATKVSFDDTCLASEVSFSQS

On to `CCc1ccc(C(=O)NN(C(=O)c2cc(C)cc(C)c2)C(C)(C)C)cc1`, for which the Potency entry in assay [1], in assay [2], in [3], in assay [6], in [7] and in assay [8] was “inactive” each time. Moreover, the Potency entry in assay [9], in assay [10], in [11] and in assay [14] was “inactive” throughout. Besides, the Potency is 27.3 µM (active) in assay [4]; 9.69 µM (active) in assay [5]; 5.03 µM (active) in [12]; 11.2 µM (active) in [13]; 5.03 µM (active) in [15].
With `C[N+](C)(C)CCCl`, the Potency result in assay [1], in [2], in assay [3], in assay [16], in assay [5] and in assay [7] was “inactive” each time. The Potency entry in assay [8], in assay [9], in assay [10], in assay [11], in assay [12] and in assay [13] was “inactive” throughout. The Potency entry in assay [14], in assay [17] and in assay [15] was “inactive” in each case.
In the case of `Sc1ccccc1Cl`, the Potency result in [1], in assay [2], in [3], in [16], in assay [5] and in assay [6] was “inactive” throughout. Besides, the Potency result in assay [7], in assay [8], in assay [9], in assay [11], in assay [12] and in assay [13] was “inactive” in each case. Besides, the Potency result in [14], in assay [17] and in assay [15] was “inactive” each time.
`C=CC[C@]1(O)CC[C@H]2[C@@H]3CCC4=CC(=O)CCC4=C3C=C[C@@]21C`: the Potency entry in assay [1], in [2], in assay [3], in assay [16], in assay [5] and in [6] was “inactive” in each case. In addition, the Potency result in assay [7], in assay [8], in [10], in assay [14] and in assay [17] was “inactive” each time. Moreover, the Potency in [9] was 6.92 µM (active); in [12] it was 9.77 µM (active); in [13] it was 11 µM (active).
As to `O=C1C(Cl)C(CCl)CN1c1cccc(C(F)(F)F)c1` (stereo not given), the Potency entry in [1], in assay [2], in assay [3], in assay [4], in [5] and in assay [7] was “inactive” throughout. Moreover, the Potency entry in assay [8], in assay [9], in [10], in assay [13] and in assay [15] was “inactive” each time. Also, the Potency in assay [6] is 24.3 µM (active); in assay [12] it was 8.94 µM (active); in [14], 1 µM (active).
For the compound `O=C(CBr)c1ccccc1`, the Potency result in assay [1], in assay [2], in assay [3], in [16], in assay [5] and in assay [6] was “inactive” throughout. In addition, the Potency entry in assay [7], in assay [8], in [9], in assay [10], in assay [17] and in assay [15] was “inactive” in each case. In addition, the Potency in assay [11] is 2.53 µM (active); in assay [12], 56.7 µM (active); in assay [14], 63.7 µM (active).
Regarding `COP(=S)(Oc1cc(Cl)c(Br)cc1Cl)c1ccccc1` (stereo not given), the Potency result in assay [1], in assay [2], in assay [3], in assay [16] and in assay [5] was “inactive” in each case. Also, the Potency in assay [6] is 24.3 µM (active); in assay [7], 63.3 µM (active); in assay [10] it was 8.94 µM (active); in assay [12], 0.224 µM (active); in assay [13] it was 0.796 µM (active); in [14], 15.9 µM (active). The Potency in [15] was 7.1 µM (active).
